Source: PubChem BioAssay (NCATS)
A number with no mark means an inactive call. Active and inactive are the calls of the source. Calls come from the whole dose curve; as a rule, active = well fitted activation curve with a large enough effect; inconclusive = small, poorly fitted or top-dose-only effect; inactive = flat fitted curve, though single readings scatter.

assay: Cellular Toxicity (caspase-3) N2a (AID 665); conditions: N2a cells, luminescence, normalized: DMSO 0%, 10 µM staurosporine 100%; series mostly up to 92.2 µM; caspase-3 activation: at the top concentration;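 note: compound exposure lasted 16 h at 37 °C before readout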
From the text: NIH Chemical Genomics Center [NCGC]
NIH Molecular Libraries Screening Centers Network [MLSCN]
National Institutes of Environmental Health Sciences [NIEHS]
National Toxicology Program [NTP]
We have developed a 1536-well cell-based assay for quantitative high throughput screening (qHTS) against a number of cell lines to determine in vitro caspase 3/7 activity of small molecules. This particular assay uses the N2a cell line which is derived from mouse neuroblastoma.
NCGC Assay Protocol Summary:
The Caspase-Glo 3/7 assay (Promega) is a homogeneous method to measure caspase-3 and caspase-7 activities in cultured cells. The quantitation of caspase 3/7 activity is based on the cleavage of a peptide-aminoluciferin substrate. After caspase cleaves the substrate the free aminoluciferin is liberated and serves as the substrate of luciferase, which generates the light. The luminescent signal is proportional to the amount of caspase 3/7 activity present.
Using the Caspase-Glo 3/7 assay, the amount of caspase 3/7 activity was measured in the N2a cells with complete culture medium following compound treatment for 16 hours. The assay was performed in opaque white 1536-well plates. In the screen, staurosporine and doxorubicin were used as positive controls. Library compounds were measured for their ability to cause the activation of caspase 3/7 in the cell line, as reflected by an increase in luminescence signal, in a concentration-dependent manner. Data were normalized to the controls for basal activity (DMSO only) and 100% stimulation (10 uM staurosporine). AC50 values were determined from concentration-response data modeled with the standard Hill equation.
qHTS protocol for caspase 3/7 assay in mouse N2a cell line
[Step] [Parameter] [Value] [Description]
1. Reagent; 5 uL; 1500 mouse N2a cells/well
2. Time; 5 hr; 37 °C incubation
4. Controls; 23 nL; doxorubicin 7 pM to 100 uM & staurosporine 1.4 pM to 20 uM
5. Time; 16 hr; 37 °C incubation
6. Reagent; 5 uL; Caspase-Glo 3/7 reagent
7. Time; 1 hr; Room Temperature
8. Detection; Luminescence; Viewlux plate reader
Keywords: caspase 3/7, apoptosis, mouse N2a cell line, luminescence, NTPHTS, NTPHTS_NCGC, NIEHS, EPA, DSSTox, MLSMR, MLSCN, NIH Roadmap, qHTS, NCGC

Compound	caspase-3 activation	outcome
O=[N+]([O-])c1ccc(F)c([N+](=O)[O-])c1	-14.4%	–
COc1ccc2c(c1OC)C(=O)OC2C1c2cc3c(cc2CCN1C)OCO3 (stereo unspecified)	-1.48%	–
O=C(O)C(Cl)(Cl)Cl	–	inactive
O=C/C=C/c1ccccc1	–	inactive
CCCCCCCCOC(=O)c1ccccc1C(=O)OCCCCCCCC	-0.654%	–
NNC(N)=O	-0.152%	–
ClC=C(Cl)Cl	0.398%	–
[Cl-].[Cl-].[Hg+2]	-13.4%	–
CCCCCl	-3.13%	–
O=C1C2CC=CCC2C(=O)N1SC(Cl)(Cl)Cl (stereo unspecified)	–	inactive
C[C@]12CCC(=O)C[C@@H]1CC[C@@H]1[C@@H]2CC[C@]2(C)[C@@H](O)CC[C@@H]12	1.33%	–
O=Cc1ccco1	2.01%	–
O=CC=O	-1.51%	–
C[C@H]1CC[C@@H]2[C@@H](C)[C@H]3[C@H](C[C@H]4[C@@H]5CC=C6CC(O[C@@H]7O[C@H](CO)[C@H](O)[C@H](O[C@@H]8O[C@H](CO)[C@@H](O)[C@H](O)[C@H]8O)[C@H]7O[C@H]7O[C@@H](C)[C@H](O)[C@@H](O)[C@H]7O)CC[C@]6(C)[C@H]5CC[C@]34C)N2C1 (stereo partly specified)	-13.2%	–
CC(C)CCON=O	0.146%	–
ClCC1CO1 (stereo unspecified)	4.38%	–

Compound	caspase-3 activation	outcome
S=C=S	-0.938%	–
O=[N+]([O-])c1ccccc1	-3.81%	–
Oc1cc(Cl)c(Cl)cc1Cl	2.15%	–
C[C@H]1CCC[C@H](O)CCCCCc2cc(O)cc(O)c2C(=O)O1	5.61%	–
C=CCN=C=S	-2.1%	–
ClC(Cl)(Cl)Cl	–	inactive
CCOC(=O)c1ccccc1C(=O)OCC	–	inactive
[O]=[Cd]	0.61%	–
Clc1ccccc1Cl	-3.4%	–
O=C1C=CC(=O)C=C1	-4.59%	–
COC1=CC(=O)O[C@@H](/C=C/c2ccccc2)C1	-7.26%	–
[O]=[Cr](=[O])([OH])[O][Cr](=[O])(=[O])[OH]	–	inactive
O=C1CCO1	3.57%	–
CC(C)(C)c1cc(O)ccc1O	–	inactive
CC(C)Nc1ccc(Nc2ccccc2)cc1	-3.93%	–
